In ChEMBL document CHEMBL4513146, “CO-ADD screening of Karazin Kharkiv National University (Ukraine) compounds”:
Measured potencies and affinities stand elsewhere.

How the values were obtained:
Staphylococcus aureus = conditions: Concentration 32 ug.mL-1;; ASSAY_TEST Inhibition of Bacterial Growth; detection method Absorption (OD600); MEDIA CAMHB; plate type 384well; NBS; CORNING #3640; time 18 hr
Escherichia coli = conditions: Concentration 32 ug.mL-1;; ASSAY_TEST Inhibition of Bacterial Growth; detection method Absorption (OD600); MEDIA CAMHB; plate type 384well; NBS; CORNING #3640; time 18 hr

| Compound | Inhibition (Staphylococcus aureus) [%] | Inhibition (Escherichia coli) [%] |
| --- | --- | --- |
| CCOc1ccccc1NC(=O)Cn1nc2c(N3CCN(c4ccccc4)CC3)nccn2c1=O | 1.85 | -3.13 |
| COC(=O)c1cccc(NC(=O)Cn2nc3c(Oc4ccccc4)nccn3c2=O)c1 | 3.03 | -4.6 |
| Cc1ccc(-c2cc3c4nn(CC(=O)Nc5ccccc5F)c(=O)n4ccn3n2)cc1C | -4 | -9.57 |
| Cc1ccc(Oc2nccn3c(=O)n(CC(=O)N4CCN(c5ccccc5F)CC4)nc23)cc1 | 10.22 | -0.59 |
| COc1ccc(NC(=O)Cn2c(=O)c3nnc(C)n3c3ccccc32)cc1Cl | 14.24 | 3.26 |
| COC(=O)c1ccccc1NC(=O)Cn1nc2c3cc(-c4ccc(Cl)cc4)nn3ccn2c1=O | 10.87 | 6.58 |
| Cc1ccc(NC(=O)Cn2nc3c(Oc4ccccc4Cl)nccn3c2=O)cc1F | 7.48 | -2.62 |
| O=C(Cn1nc2c3cc(-c4ccc(F)cc4)nn3ccn2c1=O)N1CCCc2ccccc21 | -1.84 | -5.07 |
| O=C(Cn1nc2c(Oc3ccccc3)nccn2c1=O)Nc1ccccc1Cl | 6.14 | -6.19 |
| COc1ccc(CCNC(=O)Cn2nc3c(N4CCOCC4)nccn3c2=O)cc1OC | 21.7 | 0.1 |
| Cc1ccc(-c2ccc3nn(Cc4ccc5c(c4)OCO5)c(=O)n3n2)cc1C | -7.66 | -8.33 |
| CC(=O)c1ccc(NC(=O)Cn2nc3ccc(-c4ccc(C)c(C)c4)nn3c2=O)cc1 | 9.12 | -4.24 |
